Assay results published in publication PMC6919601, “Identification of Plasmodium dipeptidyl aminopeptidase allosteric inhibitors by high throughput screening” (PLoS ONE, 2019).
The campaign covered roughly 110,000 compounds. About 230 (0.21%) showed an effect of 50% or more. The entries come from a sample that favours strong results as a whole.

Target: DPAP1 (Plasmodium falciparum, UniProt Q8IIJ9)
Assay: primary screen, percent inhibition; read by cleavage of a fluorogenic dipeptide substrate; higher = more effect of the substance
Set-up: species or system P. falciparum D10 trophozoite lysates; single well
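Note: 30 min substrate incubation versus DMSO and 10 µM JCP410 controls.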

Chain of DPAP1 (Q8IIJ9 whole entry, looked up): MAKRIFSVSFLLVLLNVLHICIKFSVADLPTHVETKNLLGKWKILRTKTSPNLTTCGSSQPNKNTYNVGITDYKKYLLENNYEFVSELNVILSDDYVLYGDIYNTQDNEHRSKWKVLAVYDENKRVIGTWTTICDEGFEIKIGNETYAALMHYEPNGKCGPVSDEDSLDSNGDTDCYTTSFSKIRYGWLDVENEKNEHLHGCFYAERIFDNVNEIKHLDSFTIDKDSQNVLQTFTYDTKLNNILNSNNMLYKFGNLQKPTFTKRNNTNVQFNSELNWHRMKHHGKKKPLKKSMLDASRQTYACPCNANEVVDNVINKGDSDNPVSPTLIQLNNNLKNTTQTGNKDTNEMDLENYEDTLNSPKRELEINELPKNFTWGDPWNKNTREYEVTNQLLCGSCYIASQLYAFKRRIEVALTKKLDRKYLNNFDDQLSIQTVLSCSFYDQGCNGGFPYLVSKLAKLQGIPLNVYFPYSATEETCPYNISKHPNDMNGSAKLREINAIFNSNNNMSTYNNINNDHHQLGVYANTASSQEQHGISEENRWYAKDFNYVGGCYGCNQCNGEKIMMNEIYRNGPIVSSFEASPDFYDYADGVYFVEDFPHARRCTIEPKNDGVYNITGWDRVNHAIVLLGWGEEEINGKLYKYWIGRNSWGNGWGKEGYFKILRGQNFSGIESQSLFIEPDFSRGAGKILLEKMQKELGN

SMILES | % Inhibition @ 10 uM [%]
CC1C(C#N)=C(N)SC(N)=C1C#N | 67.5
Cc1nc2ccc(Cl)cc2c2c(N)c3ccccc3n12 | 66
N#CNC(=N)CSc1nc(-c2ccccc2)cc(C(F)(F)F)c1C#N | 0.0719
COc1ccc(CN2CCN(Cc3cccc(F)c3)CC2)c(OC)c1OC | 5.99
COc1ccc(-n2c3c(c(=O)[nH]c2=O)C(NC(=O)c2ccc(F)cc2)(C(F)(F)F)C(=O)N3)cc1 (centres unmarked) | 3.57
CC(C)Oc1ccc(C(=O)CCNC(C(=O)O)C(C)C)cc1 (centres unmarked) | 59.7
Cc1cc(C)c2oc(C(=O)Nc3nnc(C)s3)cc(=O)c2c1 | -3.24
CCOC(=O)c1noc2c1COc1ccccc1-2 | -1.51
O=C(Nc1nc(-c2ccc(Br)cc2)cs1)c1ccco1 | -2.99
Cc1ccc(NC(=O)C(CC(C)C)N2Cc3ccccc3C2=O)nc1 (centres unmarked) | -0.234
Cc1nn(C)cc1CN(C)C(=O)c1cc2nc(-c3ccccc3)cc(C(F)(F)F)n2n1 | 4.59
Cc1ccsc1C1C(C#N)=C(N)SC(N)=C1C#N | 27.5
NC(=O)C1CCN(C(=O)COCc2cc(-c3ccc4c(c3)OCO4)on2)CC1 | -4.1
Cc1nc(NC(=O)COc2ccc(C(C)(C)C)cc2)ccc1Br | -7.81
COc1cc(NC(=O)C(C)Oc2ccccc2)cc(OC)c1 (centres unmarked) | -2.8
O=C(CCNS(=O)(=O)c1ccc2nc(O)ccc2c1)NC1CCCc2ccccc21 (centres unmarked) | -2.26
O=C(c1nc2ccccc2s1)c1conc1C(=O)c1cccs1 | 4.03
CCOC(=O)c1cnn(C(C)(C)C)c1C1CCN(C(=O)OC(C)(C)C)CC1 | -2.83
c1cncc(C(c2c[nH]c3ccccc23)c2c[nH]c3ccccc23)c1 | 92.4
COc1ccc2cc3cc(C(=O)NCCN4CCN(Cc5ccccc5)CC4)sc3nc2c1 | 94.4
CC1CC(C)CN(CCCNC(=O)Cn2ncn3nc(-c4cccs4)cc3c2=O)C1 (centres unmarked) | 2.27
Cc1cc(C)nc(SC(=O)c2ccc(Cl)cc2Cl)n1 | -5.13
CC1=C(C)CC(C(=O)NCc2ccc(F)cc2)C(C(=O)O)C1 (centres unmarked) | 8.6
CCOC(=O)c1sc2nc(N3CCOCC3)c3c(c2c1N)CCCC3 | -2.87
O=C(NCCc1ccccc1)C1CCCN(S(=O)(=O)c2cccc3cccnc23)C1 (centres unmarked) | -4.69
CN1CSC2=C(C#N)C(c3cccc(OCc4ccccc4)c3)CC(=O)N2C1 (centres unmarked) | 71.1

SMILES | % Inhibition @ 10 uM [%]
Cc1ccc2nc3c(O)n(C)cnc-3c2c1 | 5.06
Cc1ccnc(NC(=O)c2ccc(-c3ccccc3)s2)c1 | 4.4
O=C(NCc1ccco1)c1ccc(CN2CC(=O)N3CCCCC3C2=O)cc1 (centres unmarked) | 3.7
CC(C)OCCCNC(=O)c1nn(C)c2c1COc1ccccc1-2 | -1.72
CC(=O)c1c(C)nc(S)c(C#N)c1-c1ccccc1 | 39.2
Cn1cc(CCC(=O)NCc2ccccn2)c2ccccc21 | 3.28
Cc1cc(/C=C2/SC(=O)N(C(C)C)C2=O)c(C)n1-c1ccncc1 | -0.68
CCCCNC(=O)C(CC)n1nc(C)c2sc3ccccc3c2c1=O (centres unmarked) | -2.61
N#Cc1c(C(F)(F)F)cc(-c2cccs2)nc1SCC(=O)NC1CC1 | 1.76
O=c1c2c3c(sc2[nH]c(=S)n1Cc1ccccc1)CCC3 | 21
CCCCCCc1c(O)nc(S)nc1O | 22.8
CCn1c2ccc(OC)cc2c2nnc(S)nc21 | 79.3
N#CC1=C2SCN(Cc3ccco3)CN2C(=O)CC1c1ccc(Cl)cc1 (centres unmarked) | 42.2
CCOC(=O)c1c(C)nc(S)c(C#N)c1-c1ccccc1 | 57.1
O=C1N=C(N2CCN(Cc3ccccc3)CC2)S/C1=C\c1ccccc1 | -2.82
CC(C)Cc1c(C#N)c(S)nc2c1CCCC2 | 90.5
CCOc1ccc(C(=O)CCNC(CC(=O)O)C(=O)O)cc1 (centres unmarked) | 42.3
CC(C)Oc1ccccc1/C=C1\SC(=N)N(c2nccs2)C1=O | 50.1
COc1cc(/C=C2/NC(=O)N(Cc3ccccc3F)C2=O)cc(Br)c1O | 63
COc1ccccc1CNC(=O)c1noc2c1CSc1ccccc1-2 | 62.7
COc1ccc2c(COc3ccc4c(=O)c(-c5ccccc5)coc4c3)cc(=O)oc2c1 | -2.91
CC1(C)Cc2c(c(S)sc(=N)c2C#N)CO1 | 8.27
O=C(Nc1nccs1)c1ccc(COc2ccccc2Cl)o1 | -5.98
Cc1cc(C)c2c(n1)nn1c(C3CC3)cc(C(F)(F)F)nc21 | 2.54
CCN(CC)C1=NC(C(F)(F)F)(C(F)(F)F)N=C(c2ccc(OC)cc2)O1 | -3.53
COc1ccc(C(=O)NCc2nnc(SCC(=O)Nc3nnc(C)s3)o2)cc1 | 84

SMILES | % Inhibition @ 10 uM [%]
CC(C)C1Nc2c(C(=O)O)cccc2C2C=CCC21 (centres unmarked) | -1.2
Cc1cc(=O)n2nc(N(C)CC(=O)NCc3ccc4c(c3)OCO4)sc2n1 | 3
CN(Cc1ccccc1)C(=O)c1ccc(C(C)(C)C)cc1 | 8.01
O=C(Cc1nnc(-c2ccc(Br)cc2)o1)NC1CCN(Cc2ccccc2)CC1 | 2.28
Cc1ccc(CNC(=O)C2CCCN(S(=O)(=O)c3cccc4nonc34)C2)cc1 (centres unmarked) | -0.668
CCN(CC)C(=O)/C=C/c1ccc(Cl)cc1 | 3
COCCN1C(=O)c2ccccc2C(C(=O)Nc2ccc(Cl)cn2)C1c1cccs1 (centres unmarked) | 4.33
CC(C)(C)C1CCC(OC(=O)CCC(=O)Nc2ccccc2)CC1 (centres unmarked) | 3.16
CCCN(C(=O)c1ccco1)c1nc(-c2cccc(Cl)c2)cs1 | 11.9
O=C(NCCc1ccc(Cl)cc1)c1noc2c1COc1ccccc1-2 | 82.6
COc1ccc(-c2cc(-c3ccccc3)nc(SCC(=O)N3CCOCC3)c2C#N)cc1 | 5.24
O=C1c2cccnc2C(=O)N1Cc1ccc(S(=O)(=O)NCCc2ccc(Cl)cc2)s1 | -3.66
O=C1NC(=O)/C(=C\c2ccc(-c3ccc(Cl)cc3)o2)S1 | 6.08
CCCCN(C)CCNC(=O)c1cc2cc3cc(OC)ccc3nc2s1 | 83.9
Cc1ccc2c(c1)-c1onc(C(=O)NCCCOC(C)C)c1CO2 | 1.97
Cc1ccc(N(CC(=O)Nc2ccc(CC#N)cc2)S(=O)(=O)c2ccccc2)c(C)c1 | -6.77
N#CC1=C2SCN(C3CCCC3)CN2C(=O)CC1c1cccs1 (centres unmarked) | 48.2
CCC(C(=O)Nc1nc2nc(C)cc(O)n2n1)c1ccccc1 (centres unmarked) | 0.401
O=C(O)c1cccc2c1NC(C(=O)O)C1CC=CC21 (centres unmarked) | 65.6
CCC1(C)CC(=O)c2c(ccc3oc(C(=O)NCc4ccco4)c(C)c23)O1 (centres unmarked) | -2.17
Cc1nc(SCC(=O)O)c(C#N)c(C)c1C | 72.9
COCCNC(=O)C1CCCN(S(=O)(=O)N(C)C2CCCCC2)C1 (centres unmarked) | -2.86
CCC1CCC(NCc2ccncc2)CC1 (centres unmarked) | -3.42
COc1ccc(C2=NN(CCc3ccccn3)C(=O)C2)cc1 | -4.06
COc1ccc(OC)c(CCNC(=O)c2noc3c2COc2ccccc2-3)c1 | 59.5
CCOc1ccccc1C(=O)Nc1ccc(C(C)=O)cc1 | -7.23

SMILES | % Inhibition @ 10 uM [%]
CC(C)Oc1ccc(-c2cc(C(=O)NCCCN3CCOCC3)c3ccccc3n2)cc1 | -12.3
O=C(NCC1CCCO1)C1CCC(CNS(=O)(=O)c2cccc3nsnc23)CC1 (centres unmarked) | 4.54
OC(Cn1ccnc1)(c1ccc(F)cc1)c1ccccn1 (centres unmarked) | 2.62
CCN(CC)CCCNc1cnnc2c(Cl)cccc12 | -4.4
Cc1cc(C)n(CC(O)Cn2c3ccccc3c3ccccc32)c(=O)n1 (centres unmarked) | 80.2
CCCCN(CC)C(=O)c1noc2c1COc1ccccc1-2 | -1.72
COc1cc(C2c3c(-c4ccccc4O)n[nH]c3C(=O)N2Cc2ccco2)ccc1O (centres unmarked) | -3.12
COc1ccccc1CNC(=O)c1cccc(Br)c1 | -4.15
N#CC1=C(N)SC(N)=C(C#N)C1c1ccc(Cl)c(Cl)c1 | 40.5
CCCNC(=O)Cn1nc(C)n2c(cc3cc(OC)ccc32)c1=O | 4.84
C(=C\c1ccccc1)/CN1CCN(C2CCN(CCc3ccccc3)CC2)CC1 | 97.7
CCCC(=O)NCCc1nc2ccccc2n1CC(C)C | 0.121
COc1cccc2c(O)c(C(=O)O)cnc12 | 0.51
CCOc1ccc(C2CC(=O)N3CN(Cc4ccccc4)CSC3=C2C#N)cc1 (centres unmarked) | 48.5
CC(=O)ONc1ccc(NC=C2C(=O)N(C)C(=O)N(C)C2=O)cc1 | 8.6
N=C(NOC(=O)C12CC3CC(CC(C3)C1)C2)c1ccc(Cl)cc1 | -0.597
Cc1cccc(C)c1-n1c(C)cc(/C=C2\NC(=O)NC2=O)c1C | 4.83
CCOC(=O)N1CCC(NC(=O)Cc2cn(C)c3ccccc23)CC1 | -2.41
CN(Cc1ccccc1)Cc1ccc(O)cc1 | -1.78
CC(C)Cc1c(C#N)c(N)nc(S)c1C#N | 78.5
O=C(Nc1ccccc1)c1nc2ccccc2s1 | 5.39
c1ccc(Cc2c[nH]c3ccccc23)cc1 | 0.736
CCn1c(=S)[nH]c2sc3c(c2c1=O)CCCC3 | 42.2
CCN(C(=O)CCc1ccccc1)c1nc(-c2ccccc2)cs1 | -0.426
Cc1ccc(COc2ncnc3[nH]cnc23)c(C)c1 | -3.09
Cn1c(S)nc2c(=O)oc3ccccc3c21 | 56.8
